The source made the active and inactive calls.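 The calls were made as follows: active = compounds whose fitted half-maximal concentration for lowering the signal is under 100 µM; inactive = the rest.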

The assay is described as follows: compound effect on K562 vector-control line – cell-based, flow cytometry, cherry pick set 1, counter-screen for ABCB6 inhibitor project, dose response (AID 623957). (A flow cytometer gives signals particle by particle.)

In the case of `C[N+](C)(C)CC1CCCC(C[N+](C)(C)C)C1=O` (stereo unspecified), the outcome was inactive.

These data come from PubChem BioAssay AID623957 (NMMLSC, 2012).
